The whole screen tested about 290,000 compounds, of which about 4,200 (1.4%) were called active.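 The calls were made as follows: active = binding response more than 3 SD above or below the average of its plate-row segment, actives on both sides; inconclusive = wells at one plate position flagged as instrument error; inactive = the rest.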 The full list was thinned out, with actives kept by preference.
Biological target: Mitogen-activated protein kinase kinase kinase 3 (Homo sapiens) (UniProt Q99759)
Test: compounds raising or lowering MEK5 association with MEKK3 PB1 – biochemical, wildtype MEKK3, multiplex bead flow cytometry, Alexa488-MEK5, primary screen (AID 1529);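 also: Alexa488 bead fluorescence after subtracting the streptavidin-only scavenger bead signal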
Details: bead-based flow cytometry, Alexa488-MEK5 binding to MEKK3; at 10 µM; actives lie on both sides; 0 = blocked by unlabeled MEK5, 100 = vehicle

Mitogen-activated protein kinase kinase kinase 3 (Homo sapiens), sequence (Q99759 whole entry, looked up): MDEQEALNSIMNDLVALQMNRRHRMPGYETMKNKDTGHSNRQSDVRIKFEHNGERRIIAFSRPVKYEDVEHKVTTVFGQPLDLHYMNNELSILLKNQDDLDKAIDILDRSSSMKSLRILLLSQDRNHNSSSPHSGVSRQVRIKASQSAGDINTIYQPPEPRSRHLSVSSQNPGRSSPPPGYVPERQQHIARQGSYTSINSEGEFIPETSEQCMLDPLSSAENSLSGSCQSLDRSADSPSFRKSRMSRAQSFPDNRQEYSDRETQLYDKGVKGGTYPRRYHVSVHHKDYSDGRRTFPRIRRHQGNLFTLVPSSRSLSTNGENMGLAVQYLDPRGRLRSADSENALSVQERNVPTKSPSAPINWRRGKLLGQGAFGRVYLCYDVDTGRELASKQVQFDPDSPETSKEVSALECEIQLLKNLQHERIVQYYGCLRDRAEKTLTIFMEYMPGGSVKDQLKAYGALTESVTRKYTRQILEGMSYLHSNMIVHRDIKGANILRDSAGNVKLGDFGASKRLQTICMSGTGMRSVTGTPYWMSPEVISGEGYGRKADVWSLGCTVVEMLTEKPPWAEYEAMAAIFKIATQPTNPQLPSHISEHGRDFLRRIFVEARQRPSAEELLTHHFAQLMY

Row | Compound | binding response (% of control)
1 | O=[N+]([O-])c1ccccc1/C=C/CN1CCC(O)CC1 | 105% (inactive)
2 | COCCN1C=C2C(=O)C(C)(OC(=O)C3CCCC3)C(=O)C=C2C=C1c1ccsc1 (configuration not stated) | 133% (active)
3 | CCc1nn(CCCC(=O)Nc2ccc(C)cc2C)c(=O)c2cc3occc3n12 | 99% (inactive)
4 | Cc1nc(-c2ccccc2)sc1C1(C)CC(c2cccnc2)=NO1 (configuration not stated) | 104% (inactive)
5 | Cc1cccc(/C=N/NC(=O)CNc2cccc3ccccc23)n1 | 144% (active)
6 | Cc1c(S(=O)(=O)NC(C)c2ccccc2)c(=O)n(C)c(=O)n1C (configuration not stated) | 101% (inactive)
7 | COc1cccc2sc(N(CCCN(C)C)C(=O)CCS(=O)(=O)c3ccccc3)nc12 | 97% (inactive)
8 | CCN1CCN(c2nc(Nc3cc(OC)ccc3OC)nc(Nc3cc(OC)ccc3OC)n2)CC1 | 37% [inhibitor] (active)
9 | COc1ccc(/C=C2\SC(=S)N(CCCC(=O)NC3CCCC3)C2=O)cc1OC | 96% (inactive)
10 | COC(=O)c1cccc(N(CC(=O)NCC2CCCO2)C(=O)CCC(=O)Nc2cc(C)on2)c1 (configuration not stated) | 103% (inactive)
11 | O=C(O)CCCC(=O)Nc1ccc(Oc2cccc(C(F)(F)F)c2)nc1 | 131% (active)
12 | O=C(Cc1ccccc1)Nc1cccc(NC(=O)c2ccccc2)c1 | 98% (inactive)
13 | O=C(CCNS(=O)(=O)c1cccs1)N1CCN(c2ccc(F)cc2)CC1 | 102% (inactive)
14 | O=C(Cc1cc(=O)[nH][nH]1)N/N=C/c1ccccc1[N+](=O)[O-] | 121% (inactive)
15 | O=C(NC1CCCC1)C(c1ccco1)N(C(=O)c1csnn1)c1ccccc1 (configuration not stated) | 100% (inactive)
16 | CCCC[C@@H]1CN=C(N)N1CCCC | 89% (inactive)
17 | Cc1noc(C)c1S(=O)(=O)N(C)Cc1ccccc1 | 3% [inhibitor] (active)
18 | Cc1ccc2occ(/C=N/NC(=O)c3ccccc3C)c(=O)c2c1 | 104% (inactive)
19 | CCOC(=O)C[C@H]1c2ccc(C(F)(F)F)cc2S(=O)(=O)N1c1ccccc1 | 95% (inactive)
20 | Cc1cccc(CSc2nnc(C)c(=O)n2N)c1 | 128% (active)
21 | COc1ccccc1C(=O)Nn1c(-c2cccs2)nc2ccccc2c1=O | 111% (inactive)
22 | Cc1cnc(CN(C)C(=O)C2CCC(=O)N(CCc3cccc(F)c3)C2)[nH]1 (configuration not stated) | 104% (inactive)
23 | CCOc1ccc(NC(=O)C/C(C)=N/NC(=O)Cc2cccs2)cc1 | 99% (inactive)
24 | Cc1cc(=O)oc2cc(OC(C)C(=O)NCCc3ccc(S(N)(=O)=O)cc3)ccc12 (configuration not stated) | 100% (inactive)
25 | CCOc1ccccc1NC(=O)COc1ccc(S(=O)(=O)N2CCCC2)cc1 | 98% (inactive)

Row | Compound | binding response (% of control)
26 | O=C(c1cccs1)N(Cc1cc2ccccc2[nH]c1=O)CC1CCCO1 (configuration not stated) | 99% (inactive)
27 | COc1cccc(OC)c1C(=O)Nc1ccc(Cc2ccncc2)cc1 | 147% (active)
28 | Cc1cc(S(=O)(=O)NCC(C)C)ccc1OCC(=O)NC1CC1 | 102% (inactive)
29 | CCOc1ccccc1NC(=S)N1CCN(c2cccc(C)c2C)CC1 | 102% (inactive)
30 | O=c1cc(N2CCN(Cc3ccccc3)CC2)c(-c2ccccc2)n[nH]1 | 101% (inactive)
31 | NS(=O)(=O)c1ccc(NC(=O)COC(=O)c2ccco2)cc1 | 98% (inactive)
32 | COC(=O)c1c(C)cc(O)c(C)c1O | 102% (inactive)
33 | NC(=O)C1=C[C@@H](c2ccc3c(c2)OCO3)C[C@@H](OCCCCO)O1 | 102% (inactive)
34 | COC(=O)c1cc(NC(=O)c2cccnc2)ccc1N1CCOCC1 | 102% (inactive)
35 | CC1CN(C(=O)c2ccccc2NS(=O)(=O)c2cccc([N+](=O)[O-])c2)CC(C)O1 (configuration not stated) | 131% (active)
36 | COc1ccc(CNC(=O)[C@@H]2CC=C[C@@H]3CCN(C4CC4)C(=O)[C@@H]32)cc1 | 101% (inactive)
37 | COc1ccc(NC(=O)CS(=O)(=O)c2ccccc2)cc1 | 105% (inactive)
38 | CC(=O)Nc1ccc(N2CCOCC2)c(C(=O)Nc2cccc(C)c2)c1 | 2% [inhibitor] (active)
39 | CC(=O)N(C)c1ccc(NC(=O)Nc2cccc3ccccc23)cc1 | 103% (inactive)
40 | O=C(NCc1ccccc1)C1=C[C@@H](c2ccccc2)C[C@@H](OCCCCO)O1 | 101% (inactive)
41 | O=C(Nc1ccc2oc(-c3ccc4ccccc4c3)nc2c1)c1cccs1 | 121% (inactive)
42 | CCC(=O)Nc1nnc(S(=O)(=O)N2CCCc3ccccc32)s1 | 98% (inactive)
43 | Cc1nnc(SCC(=O)Nc2ccc(S(=O)(=O)Nc3ccc(Cl)nn3)cc2)s1 | 99% (inactive)
44 | COC(C[C@H](O)CC(=O)[C@@H](C)OCc1ccccc1)OC | 101% (inactive)
45 | COc1cc(/C=N/NC(=O)CNC(=O)c2ccncc2)ccc1OC(C)=O | 105% (inactive)
46 | Nc1ccccc1Sc1ccc(C(F)(F)F)cc1[N+](=O)[O-] | 107% (inactive)
47 | O=C(Cc1ccccc1)NNS(=O)(=O)c1ccc([N+](=O)[O-])cc1 | 95% (inactive)
48 | COc1ccccc1N(CC(=O)N/N=C(\C)c1ccccc1O)S(=O)(=O)c1ccc(C)cc1 | 102% (inactive)
49 | CCOc1cccc(OCCCOc2cccc3cccnc23)c1 | 143% (active)
50 | COc1ccccc1NC(=S)N1CCN(c2ccc(F)cc2)CC1 | 45% [inhibitor] (active)

Row | Compound | binding response (% of control)
51 | O=C(O)CSc1nnc(-c2ccc3c(c2)OCO3)n1-c1ccccc1 | 103% (inactive)
52 | Cc1c(S(=O)(=O)NCc2ccccc2)c(=O)n(C)c(=O)n1C | 131% (active)
53 | CCOC(=O)c1cc2c(nc1NC(=S)Nc1ccccc1)CC(C)(CC)OC2 (configuration not stated) | 128% (active)
54 | COc1ccc(S(=O)(=O)Nc2ccccc2C(=O)N2CCCC2)cc1C | 104% (inactive)
55 | CC(=O)Cn1cnc2c(cnn2-c2ccccc2)c1=O | 102% (inactive)
56 | COC(C[C@@H](O)C[C@@H](O)[C@H](C)OCc1ccccc1)OC | 101% (inactive)
57 | COc1ccc(CN(C)C(=O)Cc2ccsc2)c(OC)c1OC | 103% (inactive)
58 | Cc1onc(-c2ccccc2)c1C(=O)NNC(=S)NC(=O)c1ccc(F)cc1 | 98% (inactive)
59 | O=S(=O)(c1ccccc1)N(Cc1cccc(F)c1)c1ccccc1 | 99% (inactive)
60 | CCOc1ccc(CN2CCNC(=O)C2CC(=O)NCCCC2CCCC2)cc1 (configuration not stated) | 102% (inactive)
61 | O=C(O)/C(=C/c1cccnc1)NC(=O)c1ccccc1 | 156% (active)
62 | CCOc1cc(NC(=S)NCc2ccco2)c(OCC)cc1NC(=O)c1ccco1 | 105% (inactive)
63 | COC(=O)c1sc(C(F)(F)F)c(-c2ccccc2)c1S(=O)(=O)N(C)C | 106% (inactive)
64 | O=C(CSc1nccc(=O)[nH]1)Nc1ccc(N2CCOCC2)c(Cl)c1 | 99% (inactive)
65 | O=C(CNC(=O)c1ccc(Br)o1)NCC1CCCO1 (configuration not stated) | 102% (inactive)
66 | O=C(/C=C/c1ccco1)NC(=S)Nc1ccccc1Br | 102% (inactive)
67 | NS(=O)(=O)c1ccc(-c2ccc(/C=C3\SC(=O)NC3=O)o2)cc1 | 100% (inactive)
68 | Cc1ccccc1Cn1c(=O)[nH]c2ccccc21 | 52% (inactive)
69 | COc1ccc(C(=O)NNC(=S)NC(=O)c2ccccc2)cc1 | 101% (inactive)
70 | COc1ccc(-c2noc(CNC(=O)C(C)Oc3ccccc3)n2)cc1 (configuration not stated) | 99% (inactive)
71 | CC(C)CN(Cc1c(O)ccc2c(=O)c(-c3ccccc3)coc12)CC(C)C | 102% (inactive)
72 | CCOC(=O)N1CCN(C(=O)CNC(=O)Cc2ccc(Cl)cc2)CC1 | 99% (inactive)
73 | O=Cc1ccc(Oc2cccc(C(F)(F)F)c2)nc1 | 98% (inactive)
74 | COc1cccc(NC(=O)CCc2nnc3ccc(N4CCC(C)CC4)nn23)c1 | 98% (inactive)
75 | Cc1nn(-c2ccccc2)c(Cl)c1C(=O)Nc1ccccc1 | 98% (inactive)

Row | Compound | binding response (% of control)
76 | COc1ccc(-n2cc(-c3ccccc3)c3c(=S)nc[nH]c32)cc1 | 101% (inactive)
77 | COc1ccc(CN2CC[C@H]3C=CC[C@@H](C(=O)N4CCOCC4)[C@H]3C2=O)cc1OC | 98% (inactive)
78 | CCOc1cc(C2C(C(=O)OC)=CN(C3CCCC3)C=C2C(=O)OC)cc(Br)c1O | 80% [inhibitor] (active)
79 | CC(=O)C1=C(O)C(=O)N(c2ccc(Br)cc2)C1c1ccc([N+](=O)[O-])cc1 (configuration not stated) | 98% (inactive)
80 | COc1cc(C(C)=O)ccc1OC(=O)CN1C(=O)c2ccccc2C1=O | 102% (inactive)
81 | C[C@H]1CC[C@]2(O[C@@H](CCO)C[C@@H](O)[C@@H]2O)O1 | 96% (inactive)
82 | COc1ccc(CNC(=O)C2CCN(S(C)(=O)=O)CC2)cc1 | 39% [inhibitor] (active)
83 | O=C(O)CSCc1nc2ccccc2s1 | 96% (inactive)
84 | COc1cc(S(=O)(=O)Nc2ncn[nH]2)ccc1Cl | 102% (inactive)
85 | CCOc1ccc(NC(=O)Nc2ccc(N(C)C(C)=O)cc2)cc1 | 101% (inactive)
86 | CN1CCN(C(=O)c2ccccc2NC(=O)COc2ccccc2Cl)CC1 | 101% (inactive)
87 | CCc1ccc(NC(=O)Cn2nnc(C(=O)NCc3ccc4c(c3)OCO4)c2N)cc1 | 100% (inactive)
88 | Cc1cc(OCC(=O)Nc2c(C)n(C)n(-c3ccccc3)c2=O)ccc1[N+](=O)[O-] | 96% (inactive)
89 | CC1(c2ccc3ccccc3c2)NC(=O)NC1=O (configuration not stated) | 106% (inactive)
90 | COc1ccc(Cl)cc1NC(=O)CCS(=O)(=O)c1cc2c(cc1C)NC(=O)CO2 | 104% (inactive)
91 | C[N+](C)(C)CCNC(=O)c1c(O)c2c([nH]c1=O)CCCC2 | 78% [inhibitor] (active)
92 | COc1ccccc1N=C(C)C1=C(O)COC1=O | 81% [inhibitor] (active)
93 | CC(=O)N1CCN(S(=O)(=O)c2ccc(C)c([N+](=O)[O-])c2)C1C(C)C (configuration not stated) | 128% (active)
94 | CCOc1ccccc1NC(=O)C1CCCN(S(=O)(=O)c2ccccc2)C1 (configuration not stated) | 100% (inactive)
95 | CCn1cc(S(=O)(=O)c2cccc(C)c2)c(=O)c2cc(F)c(N3CCN(C)CC3)cc21 | 101% (inactive)
96 | Cc1cc(OCCOc2cccc3cccnc23)c(C)cc1Cl | 101% (inactive)
97 | Cc1cc(C(=O)NCCCc2ccccc2)no1 | 99% (inactive)
